# From PubChem BioAssay
# Sampled rows, rich in hits. Any-hit rate of the full collection: about 1.1%.
# MOR-DOR inv ag – inverse agonists of MOR-DOR heterodimerization, primary screen, cell-based, luminescence | Mu-type opioid receptor (Homo sapiens) + Delta-type opioid receptor (Homo sapiens), … | cell-based MOR-DOR heterodimer luminescence, inverse agonism | inhibition, % at 9.3 µM | hit rate 0.21% among 340,000 | AID 504357, 2011; in the data active = inhibition above about 22%, passing the limit was not always enough;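 also: 0% = cells with DMSO and 100% = wells without cells with DMSO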
# HTR5A ag ctr – HTR5A agonists in luminescence cell assay, primary screen, counter-screen for OPRM1-OPRD1 heterodimer agonist project, full-deck HTS | hit rate 0.61% among 340,000 | cell-based | AID 504692, 2011 | 5-hydroxytryptamine receptor 5A (Homo sapiens), P47898 | activation, % at 9.3 µM; in the data active = activation mostly above about 9.5%, no sharp cut-off; inactive = mostly below about 7.6%;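 also: 0% = cells with vehicle only and 100% = reference agonist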
# Target sequence (P47898 whole entry, looked up): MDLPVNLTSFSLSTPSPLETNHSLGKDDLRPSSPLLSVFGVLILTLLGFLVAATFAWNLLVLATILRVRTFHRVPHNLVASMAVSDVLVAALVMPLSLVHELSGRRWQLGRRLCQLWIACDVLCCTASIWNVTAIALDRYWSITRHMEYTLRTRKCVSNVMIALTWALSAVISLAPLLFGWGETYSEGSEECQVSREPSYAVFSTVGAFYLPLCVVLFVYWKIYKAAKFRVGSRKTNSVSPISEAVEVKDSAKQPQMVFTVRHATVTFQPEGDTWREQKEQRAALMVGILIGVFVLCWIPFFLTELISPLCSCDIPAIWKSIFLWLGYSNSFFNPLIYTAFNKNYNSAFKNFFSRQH
# HTR5A inv ctr – HTR5A inverse agonists in luminescence cell assay, primary screen, counter-screen for OPRM1-OPRD1 heterodimer inverse agonist project, full-deck HTS; HTR5A cell line, inverse agonism; AID 504634, 2011; hit rate 0.083% among 340,000; inhibition, % at 9.3 µM; in the data active = inhibition mostly above about 23%, no sharp cut-off; inactive = mostly below about 18%;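 also: 0% = cells with DMSO and 100% = no-cell wells with DMSO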
# MOR-DOR ag-1 – agonists of OPRM1-OPRD1 heterodimerization, primary screen, cell-based, luminescence | activation, % at 9.3 µM | Mu-type opioid receptor (Homo sapiens) + Delta-type opioid receptor (Homo sapiens), … | cells | AID 504326, 2011 | hit rate 0.3% among 340,000;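 also: 0% = vehicle-treated cells and 100% = reference agonist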
# MOR-DOR ag-2 – OPRM1-OPRD1 heterodimerization promoters, counter-screen for HTR5A agonist project, cell-based, luminescence | shares compounds with HTR5A ag ctr | U2OS counter-screen cells, complementation luminescence, 3 h | activation, % at 9.3 µM | hit rate 13% among 800
# HTR5A ag conf – HTR5A agonists, retest of hits, confirmation, cell-based, luminescence. shares compounds with HTR5A ag ctr. HTR5A agonist cell assay. activation, % at 9.3 µM. hit rate 17% among 800. AID 504915, 2011; in the data active = activation above about 17%;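 also: 0% = cells with vehicle only and 100% = full reference agonist response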
# Starred values were filed as active, the others as inactive; · = no result given. Rule as the data show it, unless noted: active = activation above about 18%; inactive = the rest.
SMILES,MOR-DOR inv ag,HTR5A ag ctr,HTR5A inv ctr,MOR-DOR ag-1,MOR-DOR ag-2,HTR5A ag conf
CC(CCc1ccccn1)(CCc1ccccn1)C(=O)c1ccccc1,10,-1,4,-2,·,·
COc1cccc(N=C(N)N=C(N)N)c1,-2,16*,-43,0,2,2
O=C(Nc1nnc(SCc2ccc(Cl)cc2)s1)C1CCCO1 (configuration not stated),9,21*,-54,-2,1,-1
CC(NC(=O)CCc1c[nH]c2ccccc12)c1ccccc1 (configuration not stated),9,-2,6,-2,·,·
CCC(=O)OCC(=O)N=c1sccn1Cc1ccccc1Cl,3,-5,10,-1,·,·
CCCN(CC(=O)Nc1ccccc1C)C(=O)c1ccc(C(=O)c2ccccc2)cc1,-12,7,-20,2,·,·
COc1ccc(C(=O)Nc2cccnc2)cc1S(=O)(=O)N1CCOCC1,0,16*,-43,0,1,1
CN(C)c1cccc(C(=O)NCC2CCCO2)c1 (configuration not stated),14,20*,-50,-3,4,0
O=C(COc1ccc(Cl)cc1Cl)NNC(=S)Nc1ccc(F)cc1,4,-2,-17,-1,·,·
CCCN(CC(=O)Nc1ccccc1C)C(=O)C1CC(=O)N(c2cccc(C)c2C)C1 (configuration not stated),7,-2,6,-1,·,·
COc1ccc(C(=O)N(C)Cc2ccccn2)cc1OC1CCN(C(C)C)CC1,12,7,-29,-2,·,·
CC(NCCCOc1cccc2ccccc12)c1ccccc1 (configuration not stated),-68,15*,-58,14,43*,2
COc1cc(CNCCc2ccccc2)cc(Br)c1OCC(=O)Nc1ccccc1C,-54,18*,-45,10,11,10
O=C(NCCc1c[nH]c2ccccc12)c1cccc(S(=O)(=O)Nc2ccccc2Cl)c1,8,0,2,-2,·,·
COc1ccc(Nc2nnc(Cc3ccccc3)c(=O)[nH]2)c(OC)c1,-14,17*,-31,2,4,-1
NC(=O)c1c(NC(=O)CSc2nnc(Cc3ccccc3)n2Cc2ccco2)sc2c1CCC2,-1,3,-11,0,·,·
c1ccc(-c2cc(-c3nnc4n3N=C(c3ccc5ccccc5c3)CS4)[nH]n2)cc1,-12,15*,-66,2,6,15
CC(NC(=O)C1CCCN1S(=O)(=O)c1ccccc1)c1ccccc1 (configuration not stated),9,-3,11,-2,·,·
CC1CCN(C(=O)CN2C(=O)NC(c3ccccc3)(c3ccccc3)C2=O)CC1,0,-1,3,0,·,·
CCOc1ccc(N2CC(C(=O)NCCc3c[nH]c4ccc(OC)cc34)CC2=O)cc1 (configuration not stated),-17,20*,-59,2,0,0
CCCc1[nH]n(-c2ccc([N+](=O)[O-])cc2)c(=O)c1C=NCCc1c[nH]c2ccccc12,-7,20*,-44,1,5,5
Cc1ccc(O)c(C(=O)/C=C/c2ccc3c(c2)OCCO3)c1,5,16*,-38,-1,3,10
Cc1cc(NC(=O)COc2ccccc2)n(-c2ccccc2)n1,10,6,-1,-2,·,·
Cc1ccn2cc(CNS(=O)(=O)c3ccc4ccccc4c3)nc2c1,14,1,1,-4,·,·
O=C(COc1ccc2c(c1)OCO2)Nc1ccc2c(c1)oc1ccccc12,-18,16*,-58,3,6,8
SMILES,MOR-DOR inv ag,HTR5A ag ctr,HTR5A inv ctr,MOR-DOR ag-1,MOR-DOR ag-2,HTR5A ag conf
Oc1ccccc1C=NCCN1CCN(CCN=Cc2ccccc2O)C1c1ccccc1O (configuration not stated),-1,-1,3,0,·,·
CS(=O)(=O)c1ccc(NC(=O)C2CCCN(C(=O)c3ccc(Cl)cc3)C2)cc1 (configuration not stated),6,19*,-47,-2,6,4
O=C(COc1cccc2ccccc12)Nc1ccc(Cl)cc1C(=O)O,9,45*,-134,-2,2,46*
COc1ccc(CCNC(=O)COc2ccc(N(C)S(=O)(=O)c3ccc(C)cc3)cc2)cc1,-1,16*,1,0,-1,-4
O=C(Nc1ccc(Cl)cc1Cl)NC1CCN(S(=O)(=O)c2ccc(F)cc2)CC1,-22,3,-10,4,·,·
C[C@@H]1CN([C@@H](C)CO)C(=O)Cc2cc(NS(=O)(=O)c3cn(C)cn3)ccc2O[C@@H]1CN(C)C(=O)Nc1ccccc1,1,0,-4,0,·,·
COc1ccccc1CN(C)C(=O)CN1CCN(C(=O)c2cccs2)CC1,16,15*,10,-4,1,32*
O=C(Nc1nccs1)c1ccc(Cl)c([N+](=O)[O-])c1,5,0,-1,-1,·,·
Cc1[nH]n(-c2ccc([N+](=O)[O-])cc2)c(=O)c1C=NCCc1c[nH]c2ccccc12,-5,34*,-100,1,3,10
CC1CCN(CCCNC(=O)C2CCN(S(=O)(=O)N3CCCCC3)CC2)CC1,12,0,-14,-2,·,·
CCOC(=O)c1cccc(NC(=O)C2CCC(CNc3c(N4CCOCC4)c(=O)c3=O)CC2)c1 (configuration not stated),9,22*,-57,-2,1,1
CCN(CC)C(=O)c1ccc(S(=O)(=O)N2CCC(c3nc4ccccc4s3)CC2)cc1,-15,21*,-55,2,5,4
Cc1ccc2nccc(C(=O)N3CCCC(N4CCN(c5ccc(F)cc5)CC4)C3)c2c1 (configuration not stated),12,-2,-5,-2,·,·
CCN(CC(=O)Nc1ccc2c(c1)OCCO2)C(=O)c1ccc(Cl)cc1Cl,7,7,-10,-1,·,·
Cc1ccc(S(=O)(=O)N2CCOCC2)cc1NC(=O)CSCc1c(C)noc1C,12,1,-2,-3,·,·
C/C(=N/NS(=O)(=O)c1ccc(C)cc1C)c1c[nH]c2ccccc12,0,18*,-67,0,3,7
Brc1ccc(-c2csc(-c3c[nH]c4ccccc34)n2)cc1,-1,1,-2,0,·,·
CCN(CC(=O)Nc1ccc(NC(C)=O)cc1)C(=O)COc1ccc(C(=O)c2ccccc2)cc1,1,-3,10,0,·,·
COc1ccc(F)cc1Cn1nc(C(=O)O)c2ccccc2c1=O,4,5,2,-1,·,·
